The full ranking holds about 68,000 sequences; the median of “fluorescence intensity (a.u.)” is about 9,100, and the highest 2% start at about 16,000. This is one part of a sample in which the highest values are shown more often than they occur.
Molecular target: OsWRKY34 (Oryza sativa, UniProt Q0JBA9 1-250)
Assay: protein-binding microarray (RPBM); PBS, 2% BSA, 51.3 ng/ul salmon testes DNA, 50 uM zinc acetate, 200 nM TF, 25 C, 1 h; high values mean tight binding
Settings: protein: recombinant; tags: N-terminal polyhistidine and DsRed monomer fusion (pET32a); label: CyDye5-dUTP incorporated in the synthesized complementary strand; 3' TTTTT single-stranded linker to array surface; dsDNA, one strand shown
Method in brief: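 Using Ni–NTA, transcription factors fused N-terminally to polyhistidine and DsRed were purified after expression in E. coli BL21-CodonPlus. These were incubated at 200 nM with a blocked, double-stranded custom Agilent array for 1 h at 25 °C in a buffer containing 50 µM zinc acetate, and the array was washed. The binding signal is per-feature fluorescence intensity (arbitrary units) on an Axon 4000B scanner.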

OsWRKY34, sequence (Q0JBA9 entry or part of it): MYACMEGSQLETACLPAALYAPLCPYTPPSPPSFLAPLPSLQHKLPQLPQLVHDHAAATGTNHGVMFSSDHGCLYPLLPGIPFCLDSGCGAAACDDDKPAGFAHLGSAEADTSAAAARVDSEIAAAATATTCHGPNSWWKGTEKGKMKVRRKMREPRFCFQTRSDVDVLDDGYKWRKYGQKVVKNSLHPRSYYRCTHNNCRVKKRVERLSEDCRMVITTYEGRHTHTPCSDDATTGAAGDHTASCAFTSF

Sequence	binding signal
CCTCGGCTCCCATCCACTACCGTTTGCTACTCCGGCGCCGCGGAGTCACCTAGTGCAG	10600 fluorescence intensity (a.u.)
TTCTTTTGTTGTGTGGGTGTATGTTTTGGTTATGTGCATTCGGAGTCACCTAGTGCAG	8810 fluorescence intensity (a.u.)
AGTAGGAGGGTGGGTATTTGCAACAAAATGACTTATGAGGCGGAGTCACCTAGTGCAG	12800 fluorescence intensity (a.u.)
AGTTAGTCAAGCGTATCCTATTTTACGTGCCCGCGCGAATCGGAGTCACCTAGTGCAG	9610 fluorescence intensity (a.u.)
TCTTGCGACGATCGTGTGGGGTGGGTTCGTGTGCTCTCTCCGGAGTCACCTAGTGCAG	19500 fluorescence intensity (a.u.)
GGGATTGGATTGGGTTGGGTTGGATTGGAGAGAGAGAATGCGGAGTCACCTAGTGCAG	31400 fluorescence intensity (a.u.)
TTGACTTTTTAACCAACGTTTGACTATTCGTCTTATTCAACGGAGTCACCTAGTGCAG	10100 fluorescence intensity (a.u.)
CTCGCCTCTAGGGTTCCGCCGTTTTCCGCGGCGCGCCACCCGGAGTCACCTAGTGCAG	9410 fluorescence intensity (a.u.)
AGTGGTGATCGCCGCGGTTGGGTTTCTTGGATTGGGCTGTCGGAGTCACCTAGTGCAG	8720 fluorescence intensity (a.u.)
TCATATATGAGTTTGTGGGTGTGGGTGTTTGCGAGCTTTTCGGAGTCACCTAGTGCAG	30700 fluorescence intensity (a.u.)
TACTCCTCGTCATTTTGGTTTTGGTTTTGGTTTGGGTGGTCGGAGTCACCTAGTGCAG	10400 fluorescence intensity (a.u.)
TACATGTGGGTCCCATGGGTTTTATTATCTTTTTCGGATCCGGAGTCACCTAGTGCAG	9360 fluorescence intensity (a.u.)
CCTAGCCCTAATTGATCCTTGCCTCGATGTTTTCCCTCCGCGGAGTCACCTAGTGCAG	10100 fluorescence intensity (a.u.)
AAATACTCCCTCCGTATTTTAATGTATGACACCGTTGACTCGGAGTCACCTAGTGCAG	10300 fluorescence intensity (a.u.)
GTCATCTTTGTTTGAGTCGGTTTTTAATTTTGTTTGCTTTCGGAGTCACCTAGTGCAG	17700 fluorescence intensity (a.u.)
ATGACGCCGTTGACTTTTTAACAAACGTTTGACCATTCGTCGGAGTCACCTAGTGCAG	21700 fluorescence intensity (a.u.)
TTCAAATCTCATCCGAATTTTTTGTTTTTTATTTTTTTTTCGGAGTCACCTAGTGCAG	8280 fluorescence intensity (a.u.)
CATAAACGACGCCGCATCAGACAAACTAAACGCGACAATACGGAGTCACCTAGTGCAG	8100 fluorescence intensity (a.u.)
GATGACGTTGTTAACTTTTTATCACACGTTTGACCATTCGCGGAGTCACCTAGTGCAG	8510 fluorescence intensity (a.u.)
TTGTCTTCCTTTGTTTCGACTGGTCCAGTTTCGTCCTCTCCGGAGTCACCTAGTGCAG	10300 fluorescence intensity (a.u.)
GGGTTTTCCACGTTAAATCTCGTGTCTTCTGTGTTTGATCCGGAGTCACCTAGTGCAG	12000 fluorescence intensity (a.u.)

Sequence	binding signal
CCTTGACAGATTAATCCTACGTTTTGACCCCATATGTTTTCGGAGTCACCTAGTGCAG	8880 fluorescence intensity (a.u.)
AATGGCTAGCGTATAATCTGTCTTGGAATCACTTTGCTGCCGGAGTCACCTAGTGCAG	8120 fluorescence intensity (a.u.)
TGTGGGTTGGAGGGAGGAGGGGATTGAAGGGTTGTTAATTCGGAGTCACCTAGTGCAG	14900 fluorescence intensity (a.u.)
GTTCATTTTCATGTTATTTTTCATGTAACTACATTATTATCGGAGTCACCTAGTGCAG	8990 fluorescence intensity (a.u.)
CTTCTTCTTCTTCTTCTTCTTGGTCCGGAGAGAGTAGAGACGGAGTCACCTAGTGCAG	8090 fluorescence intensity (a.u.)
GCCTATCCTGCCCTCTCTACTACCACCCTTATCGATCTCTCGGAGTCACCTAGTGCAG	8340 fluorescence intensity (a.u.)
AATACGGTTTGGAAGGGATCTTTTTTGGTTGGTTGCACTGCGGAGTCACCTAGTGCAG	9650 fluorescence intensity (a.u.)
ACCACGGCAAGCCCCTCGCCGAGTCTCTCATCATCGTCGACGGAGTCACCTAGTGCAG	8830 fluorescence intensity (a.u.)
CCAGTCAATTTCCCCACGTGCCATCTCGCTGCATCCGCCGCGGAGTCACCTAGTGCAG	10500 fluorescence intensity (a.u.)
GACTCTTGCGATTCCCTCTGTTGAACTTGTTCGTTCTCCTCGGAGTCACCTAGTGCAG	10600 fluorescence intensity (a.u.)
GAGTAGAGGTGGGAGGAAGCGGTGGTGTGGTGGGGTGGGGCGGAGTCACCTAGTGCAG	22100 fluorescence intensity (a.u.)
CATCTATGACCCATTTTTTTTTATTTGACTGATACCCATCCGGAGTCACCTAGTGCAG	9760 fluorescence intensity (a.u.)
AGATTATTTTGCTCGATTTTGAATTTTTCATGCATCCGTCCGGAGTCACCTAGTGCAG	9150 fluorescence intensity (a.u.)
CTTACTTGGTCACTCCCTTTTTGTTATCTGATTTAGACGTCGGAGTCACCTAGTGCAG	8230 fluorescence intensity (a.u.)
ACCCCGACCATCTCCCACCATCGGAGGAGACGCTCAAACTCGGAGTCACCTAGTGCAG	8340 fluorescence intensity (a.u.)
AGTCCGACTTTTCCTTTTTTTTTTCCGTGTTTTCCGTTTCCGGAGTCACCTAGTGCAG	14800 fluorescence intensity (a.u.)
AAACGCTGTGGTGGGTGGTGGTGCGGATGGGGAGGTGTGGCGGAGTCACCTAGTGCAG	14100 fluorescence intensity (a.u.)
TCTTCTTCCATGGTCTTTTCTAGATAAGGCTCTCTAATGTCGGAGTCACCTAGTGCAG	8620 fluorescence intensity (a.u.)
GAGGTGGTGGTGGTGGTGGTGGATGGCGCCCTGCTTTGACCGGAGTCACCTAGTGCAG	23500 fluorescence intensity (a.u.)
TTAGGGGCGGTGGGTGGTTTTCGGCTGGGAAATCGCGGATCGGAGTCACCTAGTGCAG	11500 fluorescence intensity (a.u.)
GCCGTTGACTTTTTCTCACATATTTGACCATTCGTCTTATCGGAGTCACCTAGTGCAG	45300 fluorescence intensity (a.u.)
